VDR inh: inhibitors of human vitamin D receptor; 400,000 compounds, 0.93% hits; Potency, µM, inactives show max response, negative = inhibition, hits mostly inhibitors; VDR-SRC2-3 peptide fluorescence polarization, 2 h; also: % is scaled to controls: 0 for no effect and ±100 for the full control effect
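Two reagent solutions held at 4 deg C in the dark were dispensed, compounds pinned at 23 nl, and the mixture incubated 2 h at room temperature. Read-out: fluorescence polarization of VDR–SRC2-3 peptide binding.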
BRCA1 expr act: BRCA1 expression activation | MCF7-BRCA1-FFLuc reporter, luminescence, 48 h; response scale: scaled: vehicle 0%, 10 µM genistein 100% | Potency, µM (titrated, usually from 46.1 µM), for inactives: top-dose activation, hits mostly activators | 380,000 compounds, 1.1% hits | AID 624202; also: nearly all actives have a fitted effect of over 80% in size
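MCF7 cells carrying a BRCA1-firefly luciferase reporter (2000 cells/well, phenol-red free MEM) were attached for 2 h at 37 °C, then given compounds for 48 h. Luminescence was read 15 min after luciferase reagent; activity normalized to genistein (10 microM) and DMSO.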
PLK1 PBD block: blocks phosphopeptide binding to human PLK1 polo-box domain; P53350; Plk1 PBD binding of FITC phosphopeptide, fluorescence polarization; Potency, µM, for inactives: max response, negative = inhibition, usual class: inhibitors; 360,000 compounds, 2.8% hits; AID 720504; also: series mostly up to about 57 µM; % is scaled to controls: 0 for no effect and ±100 for the full control effect; nearly all actives have a fitted effect of over 65% in size
Tb PFK inh: inhibitors of T. brucei phosphofructokinase. T. brucei PFK, ADP-Glo luminescence. Potency, µM (titrated, usually from 57.5 µM), inactives show at the highest dose activity, negative = inhibition, most hits filed as inhibitors. 330,000 compounds, 0.17% hits. AID 485367;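 also: 0% = uninhibited 1x PFK enzyme wells and -100% = no-enzyme wells; nearly all actives have a fitted effect of over 60% in size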
Target sequence (O15648 whole entry, looked up): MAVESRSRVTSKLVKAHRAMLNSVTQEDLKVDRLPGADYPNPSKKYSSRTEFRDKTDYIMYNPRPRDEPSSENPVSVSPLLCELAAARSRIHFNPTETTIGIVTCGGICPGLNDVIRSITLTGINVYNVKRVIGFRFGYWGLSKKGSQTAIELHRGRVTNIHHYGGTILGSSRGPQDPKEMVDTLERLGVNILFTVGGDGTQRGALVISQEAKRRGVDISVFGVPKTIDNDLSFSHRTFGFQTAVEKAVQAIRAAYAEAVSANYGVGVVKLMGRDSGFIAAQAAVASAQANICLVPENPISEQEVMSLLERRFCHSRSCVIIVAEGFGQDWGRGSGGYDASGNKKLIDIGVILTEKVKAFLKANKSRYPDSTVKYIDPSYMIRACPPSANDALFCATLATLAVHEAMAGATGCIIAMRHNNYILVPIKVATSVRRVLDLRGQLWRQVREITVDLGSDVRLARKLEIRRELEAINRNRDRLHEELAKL
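PFK 1.25 nM, F6P 0.5 mM, ATP 0.1 mM, 0.1 M TEA pH 8.0, 5 mM MgCl2, 0.01% Tween20, 0.1% BSA; 45 min RT. ADP-Glo readout. qHTS titration up to 57 uM; curves fitted, compounds curve-classed.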
An asterisk follows results filed as active; ? = inconclusive; · = no result given. In the library only some 3.9% were active in any assay of this set; here they are far more common. Calls follow the shape of the dose curve; as a rule, active = well fitted curve in the direction sought with a large enough effect; inconclusive = small, poorly fitted or top-dose-only effect, or another doubt; inactive = no such curve, though single readings can be large; an effect the other way counts as inactive or inconclusive. Potency is read from the fitted curve at half-maximal effect.

SMILES	VDR inh	BRCA1 expr act	PLK1 PBD block	Tb PFK inh
O=C1/C(=C\c2ccc(O)c(O)c2)C(c2ccccc2)=NN1c1ccccc1	-23.8%	8.1%	15µM*	-8.6%
CC1CCCCN1C(=O)CSc1nc(C2CC2)nc2c1cnn2-c1ccccc1 (centres undefined)	-10.5%	-28.1%	26.7µM*	-10.4%
Nc1nc(COc2ccc(Cl)cc2)cs1	-6.9%	?	?	-4.5%
c1ccc(-c2cc3ccccc3[nH]2)cc1	-18.6%	53.0%	-5.5%	-2.8%
O=C(Nc1cccc(Cl)c1)OCCOC(=O)Nc1cccc(Cl)c1	2.3%	-62.3%	-1.0%	·
COc1ccc(CCNC(=O)c2cc3n(n2)CCCN(Cc2ccc(C)cc2)C3=O)cc1OC	10.6%	·	·	·
Cc1ccc(-c2nnc(SCc3ccccc3)o2)cc1	5.9%	·	·	·
Cc1ccc(O)c(Nc2nc3ccccc3c3nncn23)c1	-1.0%	·	·	·
Cc1c(C(=O)Nc2cccc(C(F)(F)F)c2)sc2nc3n(c(=O)c12)CCC3	12.3%	·	·	·
O=C(COC(=O)CCC(=O)c1ccc(F)cc1)Nc1ccccc1	-17.8%	-6.7%	-3.6%	1.2%
Cc1sc(NC(=O)/C=C/C(=O)O)c(C(N)=O)c1-c1ccc(C(C)(C)C)cc1	79.4µM*	-40.6%	26.7µM*	0.2%
COc1ccc(NC(=O)n2nc(OC(=O)c3cccs3)cc2N)cc1	-5.5%	12.6µM*	?	1.7%
O=C(OCc1ccccc1)/C(=C/c1cccc(Br)c1)NC(=O)c1ccco1	-21.3%	-36.7%	-4.0%	-6.9%
COCCn1c(=S)[nH]c2cc(C(=O)NC3CCCCC3C)ccc2c1=O (centres undefined)	·	15.6%	-3.6%	·
O=C(c1ccc2nc(-c3ccco3)c(-c3ccco3)nc2c1)N1CCN(c2ccccc2)CC1	-0.3%	-57.0%	-10.9%	-0.8%
COc1ccc(N(CC(=O)N2CCc3ccccc3C2)S(=O)(=O)c2ccc(C)cc2)cc1Cl	0.1%	0.0%	·	·
C/C=C/C1=Cc2ccccc2C(C(C(=O)OC)C(=O)OC)N1C(=O)OC (centres undefined)	0.5%	·	·	·
Cc1ccc(NC(=O)N2CCc3ccccc3C2)cc1	10.8%	?	-2.8%	-1.3%
CN(C)Cc1cc(C(C)(C)C)cc(C(C)(C)C)c1O	2.0%	3.0%	-2.0%	2.5%
O=c1c(F)cn(C2CCCO2)c(=O)n1Cc1ccc(Cl)cc1 (centres undefined)	-4.1%	23.2%	26.7µM*	1.6%
COC(=O)CC1C(=O)NCCN1C(=O)c1sc2ccccc2c1Cl (centres undefined)	-1.8%	3.4%	-3.8%	4.7%
CN(C)C(=O)NC(Nc1cccc([N+](=O)[O-])c1)C(Cl)(Cl)Cl (centres undefined)	-22.1%	-4.1%	29.9µM*	-9.9%
O=C(Cn1nc2c(cc1=O)CCCC2)NCc1ccccc1Cl	0.5%	·	·	·
N=c1oc2cc(O)ccc2cc1C(=O)Nc1ccc(F)cc1	1.9%	1.58µM*	-0.9%	3.6%
CCC(=O)Nc1ccc(C(=O)NNC(=O)CCCCC(=O)NNC(=O)c2ccc(NC(=O)CC)cc2)cc1	·	-3.4%	-18.2%	·
SMILES	VDR inh	BRCA1 expr act	PLK1 PBD block	Tb PFK inh
CCCn1c2ccccc2c2cnn(CC(=O)Nc3ccc(C)cc3Br)c(=O)c21	18.9%	·	·	·
CCOc1ncccc1C(=O)Nc1cc(C(F)(F)F)ccc1N1CCOCC1	-3.7%	1.1%	-15.6%	-3.7%
CCOc1ccc(NC(=S)NCC(c2cccnc2)N2CCOCC2)cc1 (centres undefined)	-15.1%	4.1%	26.7µM*	0.3%
Nc1ccc(N2CCOCC2)c2nonc12	89.1µM*	-2.3%	-4.4%	13.5%
Cc1cccn2c(=O)c3cc(C#N)c(=O)n(-c4nnc(SCc5ccc(F)cc5)s4)c3nc12	9.9%	·	·	·
COc1ncc2nc(-c3ccc(F)cc3)c(=O)n(Cc3ccc(F)cc3)c2n1	1.9%	·	·	·
Cc1cc2ccccc2n1CCNC(=O)c1ccc(Br)cc1	-11.6%	43.2%	·	·
O=C(O)c1cccc(NC(=O)c2cn(-c3ccccc3)nc2-c2ccncc2)c1	-10.2%	-0.4%	23.8µM*	1.5%
CN(C)c1ccc(/C=C2\C=Cc3ccccc32)c(F)c1	·	5.5%	·	·
CC1CC(NC(=O)Cc2ccc(Br)cc2)CC(C)(C)C1 (centres undefined)	?	8.5%	5.97µM*	-9.2%
Clc1ccc(-c2csc(NNC3=NCCCCC3)n2)cc1	50.1µM*	-13.6%	?	-12.4%
O=C(CSc1cccc[n+]1[O-])c1cc2ccccc2o1	-2.8%	54.7%	26.7µM*	-9.6%
Cc1nn2c(-c3ccccc3)ccnc2c1-c1ccccc1	-9.0%	7.08µM*	0.8%	4.0%
O=C(O)c1ccccc1NS(=O)(=O)c1ccc(NN=Cc2ccccc2F)c([N+](=O)[O-])c1	?	-1.8%	23.8µM*	-2.1%
NC(=O)c1cccnc1Oc1cccc(Cl)c1	?	-19.6%	26.7µM*	-5.5%
CC(C)OCCCNC(=O)CN1CCN(Cc2ccccc2Cl)C1=O	-23.9%	3.9%	3.36µM*	2.7%
Cn1ncc(S(=O)(=O)Cc2ccccc2)c(Cl)c1=O	?	16.0%	3.36µM*	-3.2%
Cc1ccc(C)c(OCCn2cc(/C=C(\C#N)C(=O)NCC3CCCO3)c3ccccc32)c1 (centres undefined)	-17.8%	-43.8%	29.9µM*	1.6%
COC(=O)c1ccc(-c2ccc(C(c3c(C)[nH][nH]c3=O)c3c(C)[nH][nH]c3=O)o2)cc1	35.5µM*	-42.5%	11.9µM*	-10.0%
c1nc(NCCN2CCOCC2)c2cc(-c3ccoc3)ccc2n1	44.7µM*	·	·	·
O=C(O)c1cnn(-c2nc(-c3ccc(Br)cc3)cs2)c1C(F)(F)F	?	5.01µM*	?	1.9%
O=[N+]([O-])c1ccc(-c2ccc(/C=N/O)o2)cc1	-16.0%	8.91µM*	0.1%	2.7%
CCCc1cc(C(=O)OCC(=O)NCCc2ccccc2)sc1C	·	0.0%	-5.3%	·
CCCn1c(=O)c2sccc2n2c(CCCC(=O)N3CCN(c4ccc(OC)cc4)CC3)nnc12	-11.9%	·	·	·
O=C(COc1ccc(Br)cc1Br)Nc1ccc(S(=O)(=O)Nc2ncccn2)cc1	1.6%	-1.3%	·	·
SMILES	VDR inh	BRCA1 expr act	PLK1 PBD block	Tb PFK inh
CCOc1ccc(CN2CCNC(=O)C2CC(=O)NCCCOc2cccnc2)cc1 (centres undefined)	-5.5%	-0.3%	?	-4.9%
O=C(NC1CCN(C(=S)NCc2ccco2)CC1)NC12CC3CC(CC(C3)C1)C2	10.1%	-1.0%	29.9µM*	-1.9%
Cc1cccc(NC(=O)C(=O)NCC(c2cccnc2)N2CCOCC2)c1 (centres undefined)	3.2%	·	·	·
O=C(Cc1ccccc1F)Nc1ccc(S(=O)(=O)Nc2ncccn2)cc1	-18.4%	-1.5%	-8.3%	-4.5%
Cc1ccc(N(C(C)C(=O)Nc2ccccc2C(=O)N2CCOCC2)S(C)(=O)=O)cc1C (centres undefined)	7.8%	-12.1%	-4.9%	-2.2%
CC1(C)CC(=O)c2cc(C(=O)Nc3ccccc3)c(=O)[nH]c2C1	·	3.1%	·	·
Cc1occc1C(=O)N/N=C/C=C/c1ccc(N(C)C)cc1	-2.3%	?	-7.8%	-3.6%

Screens deposited in PubChem BioAssay by National Center for Advancing Translational Sciences (NCATS).
